Reference: ChEMBL document CHEMBL1157539, “Thousands of chemical starting points for antimalarial lead identification” (Nature, 2010)

Legend:
Assay type in all cases: functional
Plasmodium falciparum [1] = assay: GSK_TCMDC: Inhibition of Plasmodium falciparum 3D7 in whole red blood cells, using parasite LDH activity as an index of growth. Test compounds present at 2uM
Plasmodium falciparum [2] = assay: GSK_TCMDC: Inhibition of Plasmodium falciparum Dd2 in whole red blood cells, using parasite LDH activity as an index of growth. Test compounds present at 2uM
HepG2 = assay: GSK_TCMDC: Percent inhibition of human HepG2 cell line. Test compounds present at 10uM.

| Structure (SMILES) | Inhibition (Plasmodium falciparum [1]) [%] | Inhibition (Plasmodium falciparum [2]) [%] | Inhibition (HepG2) [%] |
| --- | --- | --- | --- |
| CCOc1ccccc1C1C(C(=O)C(C)(C)C)N2c3ccc(Br)cc3C=CC2C12C(=O)c1ccccc1C2=O (stereo not drawn) | 95 | 94 | 17 |
| CC(C)C[C@H](NC(=O)c1ccc(OCCN2CCOCC2)cc1)C(=O)N[C@H](/C=N/NC(=O)OC(C)(C)C)CCc1ccccc1 | 96 | 87 | 8 |
| COc1ccc(NC2=C(c3ccccc3)C(=O)c3ccccc32)cn1 | 96 | 84 | 0 |
| Brc1cc(Br)c2c(c1)C(NCCCNC1CCNc3c(Br)cc(Br)cc31)CCN2 (stereo not drawn) | 98 | 25 | 18 |
| Cc1onc(-c2ccccc2)c1C(=O)Nc1nc(-c2ccccn2)nc2ccsc12 | 97 | 78 | 23 |
| COc1ccc(CNC2CCN(C)CC2)cc1-c1ccc(S(=O)(=O)NC2CCC2)s1.O=C(O)C(F)(F)F | 100 | 94 | 32 |
| CCCc1cc(C(=O)N[C@@H](Cc2ccccc2)[C@H](O)CNC2CCOCC2)c(F)c(N2CCCCS2(=O)=O)c1 | 97 | 97 | 0 |
| Fc1ccc2[nH]c(-c3cccc(-c4cccc(CNCc5cnn(-c6ccccc6)n5)c4)c3)nc2c1.O=C(O)C(F)(F)F | 91 | 57 | 18 |
| Cc1ccc(NS(=O)(=O)c2ccc(C(C)N3CCC(N4CCCCC4)CC3)cc2)cc1C (stereo not drawn) | 97 | 82 | 66 |
| NC1CCN(c2nc(NCCCc3ccc(O)cc3)nc(NCc3cccc4ccccc34)n2)CC1.O=C(O)C(F)(F)F | 100 | 2 | 12 |
| O=C(Cc1ccc(Cl)cc1)NC1CCN(c2ccnc3cc(Cl)ccc23)C1.O=C(O)C(F)(F)F (stereo not drawn) | 82 | 99 | 13 |
| CCn1c(-c2nonc2N)nc2c(-c3cccc(NC(=O)Nc4cccc(OC)c4)c3)ncc(OCCCN)c21.O=C(O)C(F)(F)F | 92 | 69 | 1 |
| CCCCc1ccc(-c2ccc(-c3c(C)[nH]c(C)c(Br)c3=O)cn2)cc1.Cl | 98 | 96 | 0 |
| c1ccc(-c2cccc(-c3ccccn3)n2)nc1 [TERPYRIDINE] | 98 | 99 | 45 |
| Cc1nc(N)nc(N)c1-c1ccc2ccccc2c1 | 97 | 2 | 60 |
| O=C(/C=C/c1ccc(Cl)c(Cl)c1)NCCCCCCN1CCCN(C(=O)Nc2cc(F)cc(F)c2)CC1 | 99 | 0 | 25 |
| O=C(/C=C/c1ccc(Cl)c(Cl)c1)NCCCCCN1CCC(NC(=O)NCCc2ccccc2)CC1 | 100 | 7 | 23 |
| N=C(N)Nc1nc(-c2cccc(NC(=O)NCC(c3ccccc3)c3ccccc3)c2)cs1 | 100 | 87 | 0 |
| O=C(/C=C/c1ccc(Cl)c(Cl)c1)NCCCCCN1CCC(NC(=O)c2ccc3ccccc3c2)CC1 | 87 | 20 | 8 |
| CCOc1cccc(C(=O)Nc2ccc(-c3nc4ccccc4[nH]3)cc2)c1 | 96 | 30 | 40 |
| CN(C)c1ccc2c(c1)Sc1cc(N(C)C)ccc1N2C(=O)CCCC(=O)[O-].[Na+] | 96 | 81 | 0 |

| Structure (SMILES) | Inhibition (Plasmodium falciparum [1]) [%] | Inhibition (Plasmodium falciparum [2]) [%] | Inhibition (HepG2) [%] |
| --- | --- | --- | --- |
| Cc1c(-c2cccc(NC(=O)C(C)(C)Oc3ccc(Cl)cc3)c2)nc2ncccn12 | 98 | 95 | 0 |
| N#Cc1cc([N+](=O)[O-])ccc1-n1nc(-c2cccc(Cl)c2)n(Cc2ccco2)c1=S | 100 | 100 | 12 |
| Cn1cncc1C(=O)Nc1ccc(-c2cccc(-c3nc4cc(F)ccc4[nH]3)c2)cc1 | 100 | 23 | 5 |
| Cc1cc(NC(=O)NCCN2CCC(NS(=O)(=O)c3ccc(C(F)(F)F)cc3)C2)c2ccccc2n1.O=C(O)C(F)(F)F (stereo not drawn) | 96 | 39 | 15 |
| O=C(Nc1cccc(-c2nn3ccccc3c2-c2ccnc(Nc3cccc(F)c3)n2)c1)c1c(F)ccc(F)c1Cl | 93 | 38 | 41 |
| N#Cc1ccc(CN2CCC(Oc3ccc(NC(=O)c4cccs4)cc3)CC2)cc1.O=C(O)C(F)(F)F | 83 | 82 | 10 |
| O=C(Nc1cccc(-c2cccc(-c3nc4ccccc4[nH]3)c2)c1)c1ccoc1 | 85 | 36 | 19 |
| c1ccc(Nc2nc(-c3ccccn3)cs2)nc1 | 87 | 93 | 45 |
| Cc1cc(O)c(CN(C)Cc2ccc3c(c2)OCCO3)cc1C(C)C | 98 | 47 | 10 |
| Cc1cccc2nc(-c3ccc(-c4ccc(CNCc5ccccc5)cc4)s3)[nH]c12.O=C(O)C(F)(F)F | 100 | 87 | 22 |
| CC(=O)Nc1cccc(C(=O)Nc2ccc(-c3cccc(-c4nc5cc(F)ccc5[nH]4)c3)cc2)c1 | 96 | 8 | 90 |
| CC(C)CN(Cc1c(O)ccc2[nH]c(-c3ccc(F)cc3F)nc12)CC(C)C | 98 | 92 | 11 |
| COc1ccc(Nc2nccc(N3CCC(NS(=O)(=O)c4ccc(NC(C)=O)cc4)C3)n2)cc1 (stereo not drawn) | 100 | 16 | 3 |
| CC(C)(C)c1ccc(NC(=O)c2ccc(CN3CCCN(Cc4ccsc4)CC3)cc2)cc1.O=C(O)C(F)(F)F | 96 | 0 | 50 |
| CN1CCN(c2ccnc3ccc(NC(=O)Nc4ccc(Cl)c(Cl)c4)cc23)CC1 | 97 | 17 | 0 |
| O=C(NCCCCN1CCC(c2cccc3ccccc23)CC1)c1ccc(-c2ccc(C(F)(F)F)cn2)cc1 | 91 | 36 | 31 |
| CCCCNC(=O)[C@H](CC1CCCCC1)NC(=O)c1ccc(O)c(-c2ccc(OC)cc2)c1 | 89 | 12 | 0 |
| Fc1cccc(Nc2nc(NCCc3ccc(Cl)cc3)nc(Nc3cccc(F)c3)n2)c1 | 93 | 30 | 0 |
| OC(CNC1CCCCC1)Cn1c2ccc(I)cc2c2cc(I)ccc21 (stereo not drawn) | 100 | 93 | 10 |
| CCc1sc(-c2cc(Cl)ccc2OC)nc1C(=O)NCCN1CCCCC1.O=C(O)C(F)(F)F | 100 | 28 | 3 |
| CC(=O)Nc1cccc(NC(=O)CSc2ccc(-c3nc4ccccc4[nH]3)cn2)c1 | 97 | 73 | 22 |

| Structure (SMILES) | Inhibition (Plasmodium falciparum [1]) [%] | Inhibition (Plasmodium falciparum [2]) [%] | Inhibition (HepG2) [%] |
| --- | --- | --- | --- |
| CCC(C)CC(=O)Nc1ccc(OC)c(S(=O)(=O)N[C@@H]2CCN(C#N)C2)c1 (stereo partly drawn) | 94 | 77 | 16 |
| CN(C)S(=O)(=O)c1cc(-c2ccc3nccc(-c4cccc(S(N)(=O)=O)c4)c3c2)cnc1N | 100 | 98 | 35 |
| CN(C)CCNC(=O)[C@H](Cc1ccccc1)NC(=O)c1ccc(O)c(-c2ccc(Cl)c(Cl)c2)c1 | 98 | 0 | 0 |
| O=C(O)C(F)(F)F.O=C1CCCN1CCCNCc1cccc(-c2cccc(-c3nc4cc(F)ccc4[nH]3)c2)c1 | 100 | 69 | 6 |
| O=C(Nc1ccccc1)N(Cc1cccc(-c2ccc(CNCc3ccc4c(c3)OCO4)cc2)c1)C1CCN(Cc2ccccc2)CC1.O=C(O)C(F)(F)F | 100 | 82 | 27 |
| CC(=O)Nc1ccc(C(=O)Nc2ccc(-c3cccc(-c4nc5cc(F)ccc5[nH]4)c3)cc2)cn1 | 100 | 84 | 13 |
| O=C(O)C(F)(F)F.OCC1CCN(Cc2ccc(-c3ccc(-c4nc5ccccc5[nH]4)cc3)cc2)CC1 | 100 | 84 | 37 |
| O=C1Nc2cccc3c2C1(CCCN1CCC(c2c[nH]c4cc(C(F)(F)F)ccc24)CC1)CCC3 (stereo not drawn) | 89 | 37 | 91 |
| O=C(O)C(F)(F)F.O=S(=O)(NCCN1CCCC1)c1ccc(-c2ccc(CN3Cc4ccccc4C3)cc2)s1 | 89 | 18 | 19 |
| Cc1n[nH]c(C)c1C1CCN(CC2CCC(NC(=O)/C=C/c3ccc(Cl)c(Cl)c3)CC2)CC1 (stereo not drawn) | 100 | 53 | 15 |
| COc1cccc(-c2ccc3c(-c4ccc(F)cc4)cnc(N)c3c2)c1.O=CO | 100 | 70 | 27 |
| Cc1cccc2nc(-c3cccc(-c4ccc(NC(=O)Cc5ccon5)cc4)c3)[nH]c12 | 87 | 38 | 34 |
| Br.Cc1ccc(OCCCON2C(=N)N=C(N)NC2(C)C)cc1C | 96 | 94 | 57 |
| CCC[C@@H]([C@@H](CC1CCC(C)CC1)C(=O)N[C@@H](CO)C(=O)Nc1nccs1)N(O)C=O (stereo partly drawn) | 100 | 84 | 0 |
| CCCc1cc(OC)c(C[C@H]2c3cc(O)c(Cl)cc3CCN2C)cc1OC.Cl | 97 | 98 | 0 |
| CC(=O)c1ccc(S(=O)(=O)N2CCC(C(=O)Nc3ccccc3N3CCCC3)CC2)cc1 | 95 | 99 | 0 |
| CCn1ccc2c3c(N)nc(N)nc3ccc21 | 99 | 2 | 61 |
| CC(C)C[C@@H](C(=O)Nc1ccc(Cc2ccc(NC(=O)[C@H](CC(C)C)N(C)C(=O)OC(C)(C)C)cc2)cc1)N(C)C(=O)OC(C)(C)C | 92 | 57 | 17 |
| CN(CCN)Cc1cccc(-c2ccc(-c3nc4cc(C(F)(F)F)ccc4[nH]3)s2)c1.O=C(O)C(F)(F)F | 100 | 92 | 27 |
